From PubChem BioAssay
LASV entry inh = qHTS for Inhibitors of binding or entry into cells for Lassa Virus | 300,000 compounds, 1.2% hits | Potency, µM (doses to about 37.9 µM), for the others: at the top dose activity change, negative = inhibition, most hits filed as inhibitors | Lassa virus pseudotype entry inhibition, cell reporter; calls by dose curve; tested in HEK293 cells; also: potency is read from the fitted curve at half-maximal effect; % is scaled to controls: 0 for no effect and ±100 for the full control effect; nearly all actives have a fitted effect of over 50% in size
HCV inh = qHTS Assay for Inhibitors of Hepatitis C Virus (HCV) | Huh7.5.1 HCVcc-Cre infection, luciferase reporter, 44 h | Potency, µM (titrated, usually from 41.8 µM), for inactives: at the highest dose activity change, negative = inhibition, usual class: inhibitors | 340,000 compounds, 3.4% hits | AID 651820, 2012; active = well fitted inhibition curve with a large enough effect; inconclusive = small, poorly fitted or top-dose-only effect, or another doubt; inactive = no such curve, though single readings can be large or run the other way; also: potency is read from the fitted curve at half-maximal effect; % is scaled to controls: 0 for no effect and ±100 for the full control effect
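Cells seeded at 1,000/well and cultured 4 h, then compounds added followed by HCVcc-Cre virus (~0.5 moi). After 44 h further culture, luciferase substrate was added, plates held 15 min at room temperature, and luminescence read for 15 sec.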
Cycloheximide cs = Cycloheximide Counterscreen for Small Molecule Inhibitors of Shiga Toxin; cell reporter, cycloheximide protein synthesis inhibition counterscreen; max response, %; 300,000 compounds, 12% hits; in the data active = max response mostly above about 13%, no sharp cut-off; inactive = mostly below about 14%; also: read at 38.3 µM for the half of the compounds with a filed dose; 0% is about no effect
Shiga inhibitor = A qHTS for Small Molecule Inhibitors of Shiga Toxin; Vero cells, Shiga toxin protein synthesis inhibition reporter; inhibition, % at 38.7 µM; 290,000 compounds, 9.2% hits; in the data active = inhibition mostly above about 28%, no sharp cut-off; inactive = mostly below about 43%; also: 0% is about no effect
FMDV inh = High Throughput Screening for Foot and Mouth Disease Virus Antivirals | FMDV antiviral cell-based qHTS | Potency, µM (series often up to 57.9 µM), without a hit: top-dose activity change, negative = inhibition, usual class: inhibitors | 410,000 compounds, 1.2% hits | AID 1159524, 2015; calls by dose curve; tested in HEK293T cells; also: read-out not given here; potency is read from the fitted curve at half-maximal effect; % is scaled to controls: 0 for no effect and ±100 for the full control effect; nearly all actives have a fitted effect of over 45% in size
MARV entry inh = qHTS for inhibitors of binding or entry into cells for Marburg Virus. Potency, µM (titrated, usually from 37.8 µM), inactives show top-dose activity change, negative = inhibition, hits mostly inhibitors. 300,000 compounds, 1.8% hits. Marburg virus pseudotyped entry inhibition, cell reporter; calls by dose curve; tested in HEK293 cells; also: potency is read from the fitted curve at half-maximal effect; % is scaled to controls: 0 for no effect and ±100 for the full control effect
* marks the source's active call; other numbers are inactive results; [ ] = dose if it differs, or a comment. Most compounds without a hit are left out; they make up all but 13% or so of the library.

Screening Cc1ccccc1C(=O)Nc1ccc2c(c1)CCCN2C(=O)c1cccs1 returned LASV entry inh 0.89µM*, HCV inh inconclusive, Cycloheximide cs 10, Shiga inhibitor 11 and FMDV inh -30%.
Screening CCc1ccc(NC(=O)CSc2nc3ccccc3c(=O)n2CCCC(=O)NCCCN2CCOCC2)cc1 returned LASV entry inh inconclusive, HCV inh 11µM*, Cycloheximide cs 5, Shiga inhibitor -9, FMDV inh -17% and MARV entry inh inconclusive.
c1ccc(C2=NNC(=NC3CC3)SC2)cc1 was read as LASV entry inh 8.2µM*, HCV inh 1%, Cycloheximide cs 15*, Shiga inhibitor 32 and MARV entry inh inconclusive.
For COc1cccc(NC(=O)N2CCCc3ccccc32)c1 the results were HCV inh 6%, Cycloheximide cs 47*, Shiga inhibitor 73* and FMDV inh 6%.
For COC(=O)NNC(=O)Cc1cccc2ccccc12 the results were LASV entry inh 12%, HCV inh 29%, Cycloheximide cs -1, Shiga inhibitor -6, FMDV inh -7% and MARV entry inh inconclusive.
COc1ccc(CC(=O)NCC2CCCCC2)cc1OC was read as HCV inh 1%, Cycloheximide cs 11, Shiga inhibitor 28 and FMDV inh -20%.
`COc1ccc(CNC(=O)c2ccc(Cl)c(NC3=NC4CS(=O)(=O)CC4S3)c2)cc1` (stereo not given) gave HCV inh 10%, Cycloheximide cs -2, Shiga inhibitor 2 and FMDV inh 1%.
Cc1cc(Nc2cccc(Cl)c2)nc2ccc(NC(=O)c3cncc(Br)c3)cc12 was read as LASV entry inh -21%[46.1 µM] and FMDV inh -13%.
For COc1ccc(S(=O)(=O)NC(=O)C2(C)CCN2C(=O)Cc2ccccc2Cl)cc1OC (stereo not given) the results were FMDV inh -15%.
`Brc1ccc(/C=N/Nc2nc3ccccc3o2)cc1` gave HCV inh -15%, Cycloheximide cs 41*, Shiga inhibitor 57* and FMDV inh 54%.
For CCOC(=O)c1cnc(-n2nc(C)cc2C)nc1NCc1ccccc1 the results were LASV entry inh inconclusive, HCV inh inconclusive, Cycloheximide cs 1, Shiga inhibitor 11, FMDV inh 28µM* and MARV entry inh inconclusive.
`CCOC(=O)C1(Cc2ccccc2)CCCN(C(=O)c2cnn(CC)c2)C1` (stereo not given) gave LASV entry inh 10%[46.1 µM], HCV inh 16%, Cycloheximide cs 29*, Shiga inhibitor 73*, FMDV inh 23% and MARV entry inh inconclusive.
For COc1ccc(-n2nc(C(=O)NCC(=O)N3CCC4(CC3)OCCO4)c3ccccc3c2=O)cc1Cl the results were LASV entry inh inconclusive, HCV inh -25%, Cycloheximide cs 23*, Shiga inhibitor 54*, FMDV inh 18% and MARV entry inh -13%.
`COc1ccc(C2=Nc3ccccc3C2(O)CCN2C(=O)c3ccccc3C2=O)cc1` (stereo not given) gave HCV inh 0.89µM*, FMDV inh 11% and MARV entry inh -1%.
Screening O=C(NCC(c1cccs1)N1CCOCC1)c1cccc([N+](=O)[O-])c1 (stereo not given) returned LASV entry inh inconclusive, HCV inh 32%, Cycloheximide cs 0, Shiga inhibitor -21, FMDV inh -8% and MARV entry inh -23%.
For CC12CCCCC1C(C(N)=O)C(=O)O2 (stereo not given) the results were LASV entry inh 16%[46.1 µM], HCV inh 5%, FMDV inh -20% and MARV entry inh 9%.
Screening O=C(O)C/C(=C\c1ccc2c(c1)OCO2)c1nc2ccccc2s1 returned LASV entry inh 7%, HCV inh 12%, Cycloheximide cs 32*, Shiga inhibitor 69*, FMDV inh 32% and MARV entry inh 3%[46.1 µM].
For CCOC(=O)C=C(C(=O)OCC)C(=O)OCC the results were HCV inh 14%, Cycloheximide cs -2, Shiga inhibitor 7 and FMDV inh inconclusive.
For CCCCNC(=O)CSc1nnc(NC(C)=O)s1 the results were LASV entry inh 6%, HCV inh 8%, Cycloheximide cs -1, Shiga inhibitor 52, FMDV inh -6% and MARV entry inh -4%.
Screening O=C(Nc1ccccn1)c1cc2ccccc2cc1O returned LASV entry inh 13%[46.1 µM], HCV inh 17%, Cycloheximide cs 31*, Shiga inhibitor 96*, FMDV inh 41% and MARV entry inh 6%[46.1 µM].
Cc1ccc2nc(-c3ccc(NC(=O)c4ccc(S(C)(=O)=O)cc4)cc3)sc2c1 was read as LASV entry inh 24%[46.1 µM] and FMDV inh 25%.
`CCOC(=O)c1cc2c(=O)c3cc(C)ccc3oc2nc1C` gave LASV entry inh inconclusive, HCV inh 2%, Cycloheximide cs 40*, Shiga inhibitor 52*, FMDV inh -2% and MARV entry inh 20%[46.1 µM].
`CCC1=Nc2ccccc2NC2=C1C(=O)CCC2` gave LASV entry inh 16%, HCV inh 3%, Cycloheximide cs 30*, Shiga inhibitor 77*, FMDV inh 5% and MARV entry inh 15%[46.1 µM].
c1ccc(C2=NN(c3ccccc3)C(c3ccco3)C2)cc1 (stereo not given) was read as LASV entry inh -12%[46.1 µM], HCV inh -30%, Cycloheximide cs 9, Shiga inhibitor 32, FMDV inh -19% and MARV entry inh -11%.
For Cc1cc(C)c(NC(=O)COc2nc3ccccc3nc2C)c(C)c1 the results were LASV entry inh 18%, HCV inh 11µM*, Cycloheximide cs 2, Shiga inhibitor -10, FMDV inh -27% and MARV entry inh -12%.
For CS(=O)(=O)c1ccc2nc(NC(=O)CCS(=O)(=O)c3ccccc3)sc2c1 the results were LASV entry inh inconclusive, HCV inh inconclusive, Cycloheximide cs -3, Shiga inhibitor -8, FMDV inh -20% and MARV entry inh inconclusive.
`CCCCOC(=O)CSC1=C(C#N)[C@H](c2ccc3c(c2)OCO3)CC(=O)N1` gave MARV entry inh 7%.
COc1ccc(NC(=O)c2cc(F)cc(F)c2)cc1S(=O)(=O)N1CCCCC1 was read as LASV entry inh -29%[46.1 µM], HCV inh 10µM*, FMDV inh -25% and MARV entry inh inconclusive.
For CN(C)c1ccc(C(=N)Cc2ccc3ccccc3n2)cc1 the results were FMDV inh 0%.
